HT1080 IDH1KD tx: qHTS for induction of synthetic lethality in tumor cells producing 2HG: qHTS for the HT-1080-IDH1KD cell line; AID 686971, 2013; Potency, µM (titrated, usually from 46.1 µM), hits mostly cytotoxic; actives 2% (n = 360,000); HT-1080 IDH1 knockdown viability, ATP luminescence, 48 h
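Cytotoxicity counter-line: IDH1KD HT-1080, 48 h, CellTiter-Glo. Curves classed by r2, magnitude and activity.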
IL-1B inflam inh: qHTS for Inhibitors of Inflammasome Signaling: IL-1-beta AlphaLISA Primary Screen; THP-1 LPS/ATP IL-1B secretion, AlphaLISA, 16 h; hits give low values; AID 743279, 2014; activity change, % at 57.5 µM; actives 4.7% (n = 360,000); in the data active means activity change below about -50%; inconclusive means mostly about -30% to -49%
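Secreted IL-1B measured by AlphaLISA bead assay after 16 h compound exposure of THP-1 cells; compounds (final up to 57.5 uM) added 1 h before LPS (250 ng/mL) and ATP (1.25 mM) stimulation; lower signal means less secretion.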
12-LOX inh: Primary qHTS assay for inhibitors of human arachidonate 12S-lipoxygenase (ALOX12): Round 2 | AID 1671190, 2021 | Polyunsaturated fatty acid lipoxygenase ALOX12 (Homo sapiens), P18054 | Potency, µM (series often up to 108 µM), usual class: inhibitors | actives 1.1% (n = 580,000) | purified 12hLO, xylenol orange hydroperoxide absorbance
Target sequence (P18054 whole entry, looked up): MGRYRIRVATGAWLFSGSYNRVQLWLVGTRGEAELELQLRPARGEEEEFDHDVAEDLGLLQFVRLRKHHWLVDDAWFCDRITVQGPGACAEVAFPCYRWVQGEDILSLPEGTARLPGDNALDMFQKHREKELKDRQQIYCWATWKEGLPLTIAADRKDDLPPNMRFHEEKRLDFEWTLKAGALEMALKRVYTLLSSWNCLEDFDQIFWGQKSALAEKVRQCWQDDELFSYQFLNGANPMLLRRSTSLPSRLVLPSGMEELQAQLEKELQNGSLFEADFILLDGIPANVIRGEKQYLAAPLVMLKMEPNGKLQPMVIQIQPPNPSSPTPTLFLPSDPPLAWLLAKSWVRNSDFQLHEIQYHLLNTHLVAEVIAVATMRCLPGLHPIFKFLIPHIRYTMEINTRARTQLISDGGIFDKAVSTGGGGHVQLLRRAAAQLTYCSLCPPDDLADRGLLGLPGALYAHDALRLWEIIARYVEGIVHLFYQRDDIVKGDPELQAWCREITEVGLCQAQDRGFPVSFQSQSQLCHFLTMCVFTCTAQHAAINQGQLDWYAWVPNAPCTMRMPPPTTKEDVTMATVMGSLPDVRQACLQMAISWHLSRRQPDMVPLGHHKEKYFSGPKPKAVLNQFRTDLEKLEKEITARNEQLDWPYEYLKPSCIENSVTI
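Purified human 12hLO at 150 nM in 25 mM Hepes, 0.01% Triton X-100, pH 7.0, preincubated 15 min at room temperature with compound. Reaction started with 40 uM arachidonic acid, 30 min at room temperature. Hydroperoxide measured by Fe-xylenol orange, 573/405 nm absorbance ratio.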
HT1080-NT tox: qHTS for induction of synthetic lethality in tumor cells producing 2HG: qHTS for the HT-1080-NT fibrosarcoma cell line; HT-1080-NT fibrosarcoma viability, CellTiter-Glo ATP luminescence, 48 h; Potency, µM (highest dose often 46.1 µM), actives largely listed as cytotoxic; actives 1.6% (n = 360,000); AID 686970, 2013;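 further: NT is the 2HG producing partner of a matched IDH1 knockdown line; nearly all actives have a fitted effect of over 55% in size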
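Read-out is CellTiter-Glo luminescence after 10 minutes at room temperature, following 48 hours' compound treatment of HT-1080-NT cells (750 cells/well, RPMI, 5% FBS, 37 degrees C).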
DT40 TDP1 no CPT: qHTS for Inhibitors of human tyrosyl-DNA phosphodiesterase 1 (TDP1): qHTS in cells in absence of CPT; DT40 Tdp1-/- hTDP1 cells, no CPT, ATP luminescence, 48 h; Potency, µM (series often up to 46.2 µM), usual class: inhibitors; actives 15% (n = 420,000); further: nearly all actives have a fitted effect of over 55% in size
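Luminescent ATP content (CellTiter-Glo) served as the growth readout. Knockout chicken DT40 cells expressing human TDP1 were exposed to compounds without camptothecin for a minimum 48 hr at 37 °C.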
TDP1 cell CPT: qHTS for Inhibitors of human tyrosyl-DNA phosphodiesterase 1 (TDP1): qHTS in cells in presence of CPT; chicken DT40 Tdp1-/-;hTDP1 cells + 20 nM CPT, ATP luminescence, 48 h; Potency, µM (series often up to 46.2 µM), usual class: inhibitors; actives 12% (n = 420,000); AID 686979, 2013; further: nearly all actives have a fitted effect of over 55% in size
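Chicken DT40 Tdp1-/- cells stably complemented with human TDP1 were seeded at 400 cells/well in medium containing 20 nM camptothecin, exposed to pin-transferred compounds, and grown at 37 °C for at least 48 hr. Viability was read as ATP luminescence.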
Hits are given with their value; – = inactive; ? = inconclusive; · = no result given. Only a selection was taken, and hits are over-represented in it overall. Unless noted, the call rests on the fitted dose curve; in most records, active means well fitted curve in the direction sought with a large enough effect; inconclusive means small, poorly fitted or top-dose-only effect, or another doubt; inactive means no such curve, though single readings can be large; an effect the other way counts as inactive or inconclusive.

SMILES	HT1080 IDH1KD tx	IL-1B inflam inh	12-LOX inh	HT1080-NT tox	DT40 TDP1 no CPT	TDP1 cell CPT
CC1Oc2ccc(NC(=O)c3ccc(F)cc3F)cc2CN(C2CCCc3ccccc32)C1=O (stereo not drawn)	·	·	–	·	·	·
CCN1CCN(C(=O)c2cc(COc3ccc4ncccc4c3)on2)CC1	–	–	–	–	10µM	16µM
Cc1ccc(-n2c(C)cc(/C=C(\C#N)C(=O)Nc3ccc(C)c(C)c3)c2C)cc1	·	·	?	·	?	–
CC(=NNC(=S)Nc1ccccc1Cl)c1ccccn1	?	-102	?	–	0.15µM	0.013µM
COCCNc1nc(Nc2ccc(F)cc2)c2sccc2n1	–	–	–	?	12µM	18µM
CCc1ccc(OCCCCN(C)Cc2ccccc2)cc1	–	?	?	–	29µM	?
COc1cc(/C=C2\SC(=S)N(CCC(=O)Nc3ccc(O)cc3)C2=O)cc(OC)c1OC	?	–	–	?	16µM	?
